Experimental findings from ChEMBL document CHEMBL1157539, “Thousands of chemical starting points for antimalarial lead identification” (Nature, 2010) are described below.

As a reminder, the Inhibition is how much of the control response was suppressed.

Common to all, as to type: functional
The test system of assay [1] is Plasmodium falciparum. The assay is described as follows: GSK_TCMDC: Inhibition of Plasmodium falciparum 3D7 in whole red blood cells, using parasite LDH activity as an index of growth. Test compounds present at 2uM.
Assay [2] concerns Plasmodium falciparum. Briefly: GSK_TCMDC: Inhibition of Plasmodium falciparum Dd2 in whole red blood cells, using parasite LDH activity as an index of growth. Test compounds present at 2uM.
Another assay concerns HepG2. The assay is described as follows: GSK_TCMDC: Percent inhibition of human HepG2 cell line. Test compounds present at 10uM.

Structures are written as SMILES.

Turning to `Cc1cc(=NN=Cc2ccc(F)cc2)c2ccc(F)cc2[nH]1`, the Inhibition in the assay with Plasmodium falciparum [1] turned out to be 99%; in the assay on Plasmodium falciparum [2], 30%; with HepG2 it was 0%.
As to `Fc1ccc2c(NN=Cc3ccccc3)ccnc2c1`, the Inhibition with Plasmodium falciparum [1] is listed as 100%; in the assay with Plasmodium falciparum [2] it was 99%; in the assay with HepG2, 1%.
For the molecule `Cc1nc(-c2ccncc2)sc1C(=O)Nc1ccc(Cl)cc1C(=O)Nc1ccc(Cl)cc1`, the Inhibition with Plasmodium falciparum [1] was determined as 98%; in the assay with Plasmodium falciparum [2] it was 47%; in the assay with HepG2, 2%.
`CCOC(=O)c1ccc(Nc2cc(Nc3ccc(C(=O)OCC)cc3)nc(C)n2)cc1`: the values for the Inhibition in the assay on Plasmodium falciparum [1], with Plasmodium falciparum [2] and in the assay with HepG2 were 99%, 33% and 4%, respectively.
As to `O=C(Nc1ccc(OC2CCN(Cc3ccc(F)cc3)CC2)c(Cl)c1)c1ccc(F)cc1.O=C(O)C(F)(F)F`, the Inhibition in the assay on Plasmodium falciparum [1] is recorded as 97%; in the assay with Plasmodium falciparum [2], 95%; in the assay on HepG2 it was 37%.
Take `N[C@@H](Cc1cc(I)c(Oc2ccc(O)c(C(=O)O)c2)c(I)c1)C(=O)O`: the Inhibition with Plasmodium falciparum [1] amounted to 97%; in the assay on Plasmodium falciparum [2], 21%; in the assay on HepG2, 57%.
For the molecule `CCN1CCN(c2cc(C)c3cc(NC(=O)c4ccc(OC)c([N+](=O)[O-])c4)ccc3n2)CC1`, the figures for the Inhibition in the assay with Plasmodium falciparum [1], with Plasmodium falciparum [2] and in the assay with HepG2 were 100%, 93% and 25%, respectively.
For the molecule `CN1CCN(c2ccnc3ccc(NC(=O)Nc4ccc(Br)cc4)cc23)CC1`, the values for the Inhibition in the assay on Plasmodium falciparum [1], with Plasmodium falciparum [2] and in the assay on HepG2 were 100%, 99% and 12%, respectively.
The matching figures for `COc1cc(NCCCNC(=O)c2ccc(Cl)c(Cl)c2)nc2ccccc12`: 99%, 100% and 48%.
Regarding `Cl.Nc1c2c(nc3ccc(NC(=O)CCCc4ccccc4)cc13)CCCC2`, the Inhibition in the assay with Plasmodium falciparum [1] is reported as 100%; with Plasmodium falciparum [2], 42%; in the assay on HepG2, 73%.
Take `Clc1ccc(-c2nc3cc(-c4ccc5nc(-c6ccc(Cl)cc6)[nH]c5c4)ccc3[nH]2)cc1`: the Inhibition in the assay with Plasmodium falciparum [1] came out at 100%; in the assay on Plasmodium falciparum [2], 99%; with HepG2, 59%.
`Cc1cccc2nc(-c3ccc(-c4cccc(CN5CCCC(O)C5)c4)s3)[nH]c12.O=C(O)C(F)(F)F` (stereo not given): the Inhibition with Plasmodium falciparum [1] came out at 95%; with Plasmodium falciparum [2], 18%; in the assay with HepG2, 13%.
The matching figures for `O=C(NCc1cc2c(cc1Cl)OCO2)c1ccc(CNC2CCN(Cc3ccccc3)CC2)cc1.O=C(O)C(F)(F)F`: 100%, 47% and 11%.
As for `COc1ccc(-c2cnn3ccc(Nc4cc(OC)c(OC)c(OC)c4)nc23)cc1OC`, the Inhibition with Plasmodium falciparum [1] turned out to be 98%; in the assay on Plasmodium falciparum [2], 100%; in the assay with HepG2, 57%.
Regarding `Cc1noc(C)c1-c1ccc2c(Nc3ccccc3C(C)(C)C)c(C(=O)NCc3ccccc3)cnc2c1.Cl`, the Inhibition is on record as 99% in the assay on Plasmodium falciparum [1], 89% with Plasmodium falciparum [2] and 20% in the assay on HepG2.
As to `CCC(C)CN1CCN(c2cc(NC(=O)c3cccs3)ccn2)C(C)C1.O=C(O)C(F)(F)F` (stereo not given), the Inhibition in the assay with Plasmodium falciparum [1] is recorded as 88%; in the assay with Plasmodium falciparum [2], 72%; in the assay on HepG2, 5%.
In the same order, the values of `CC(C)(CNCc1cccc(Oc2ccccc2)c1)c1nc(-c2ccnc(N)n2)c(-c2ccc(Cl)c(O)c2)[nH]1.Cl` are 97%, 99% and 28%.
For the molecule `C=C[C@H]1CN(CCCCCCC)CC[C@H]1CC(O)Cc1ccnc2cc(O)c(OC)cc12.O=C(O)C(=O)O` (stereo not given in full), the Inhibition in the assay on Plasmodium falciparum [1] was determined as 95%; in the assay on Plasmodium falciparum [2] it was 59%; in the assay with HepG2, 7%.
In the case of `COc1ccc(CCN2CCC(Nc3nc4ccccc4n3CCc3ccc(OC)cc3)CC2)cc1.Cl`, the Inhibition is on record as 100% in the assay with Plasmodium falciparum [1], 88% in the assay with Plasmodium falciparum [2] and 34% in the assay on HepG2.
In the same order, the values of `CCNc1cc(C(=O)N[C@@H](Cc2cccc(Cl)c2)[C@H](O)CNC(C)CCCC(C)C)cc(N2CCCCS2(=O)=O)c1.Cl` (stereo not given in full) are 98%, 78% and 7%.
As for `COc1ccc(NC(=O)/C=C/c2ccccc2Cl)cc1OCCN1CCC(N2CCCCC2)CC1`, the Inhibition in the assay on Plasmodium falciparum [1] is reported as 100%; in the assay with Plasmodium falciparum [2], 49%; in the assay with HepG2 it was 3%.
In the same order, the values of `O=C(Nc1cccc(-c2ccc(-c3nc4cc(F)ccc4[nH]3)s2)c1)c1cccnc1` are 100%, 72% and 46%.
With `O=C(Nc1cccc(-c2ccc(-c3nc4ccccc4[nH]3)cc2)c1)Nc1ccc2c(c1)OCO2`, the Inhibition stood at 90% with Plasmodium falciparum [1], 8% with Plasmodium falciparum [2] and 20% with HepG2.
Regarding `CC(C(=O)N1CCCC1)N1CCN(S(=O)(=O)c2ccc(C(C)(C)C)cc2)CC1` (stereo not given), the Inhibition is on record as 98% in the assay on Plasmodium falciparum [1], 86% in the assay with Plasmodium falciparum [2] and 4% with HepG2.
Take `CCOC(=O)c1c(CCc2ccc(C(F)(F)F)cc2)nc2c(c1-c1ccc(C(=O)N[C@@H](C)c3ccncc3)cc1)C(=O)N1CCC[C@@H]21`: the results for the Inhibition in the assay on Plasmodium falciparum [1], with Plasmodium falciparum [2] and with HepG2 were 85%, 68% and 0%, respectively.
For the molecule `CCN(CC)CCN(Cc1ccc(-c2ccc(C(F)(F)F)cc2)cc1)C(=O)Cn1c(SCc2ccc(F)cc2)nc(=O)c2ccccc21.O=C(O)C(O)C(O)C(=O)O`, the Inhibition in the assay with Plasmodium falciparum [1] is listed as 98%; in the assay with Plasmodium falciparum [2], 48%; in the assay on HepG2, 47%.
For the molecule `Oc1ccc(CCNc2nc(N/N=C/C=C/c3ccc(Cl)cc3)nc(N3CCNCC3)n2)cc1`, the Inhibition in the assay with Plasmodium falciparum [1] is reported as 98%; in the assay on Plasmodium falciparum [2], 52%; in the assay on HepG2 it was 17%.
`COc1ccc(CNC2Cc3ccccc3C2)cc1-c1ccc(S(=O)(=O)NCCN2CCCC2)s1.O=C(O)C(F)(F)F`: the Inhibition in the assay with Plasmodium falciparum [1] is on record as 100%; with Plasmodium falciparum [2], 100%; in the assay on HepG2 it was 89%.
For `CCOC(=O)c1ccc(-c2c(C(F)(F)F)noc2-c2cc(CC)c(OC)cc2O)o1`, the values for the Inhibition with Plasmodium falciparum [1], in the assay with Plasmodium falciparum [2] and with HepG2 were 100%, 95% and 0%, respectively.
`O=C(Nc1ccc(-c2cccc(-c3nc4ccccc4[nH]3)c2)cc1)Nc1ccc(Cl)c(Cl)c1`: the Inhibition in the assay on Plasmodium falciparum [1] came to 100%; in the assay on Plasmodium falciparum [2], 80%; in the assay on HepG2, 61%.
